SMILES strings stand for the structures. In all, about 1,200 compounds went through this assay and about 170 (14%) were called active. The rule behind the calls is not given here. Not all results are given here. Entries with a potency or affinity are not part of this list.

The experiment can be described thus: twin-arginine translocation blockade, bacterial reporter – cherry-pick, set 2, plate reader, dose response (AID 504941). As to conditions: E. coli Tat transport reporter; series mostly up to 38 µM.
For the compound `CC(C)(CO)[C@@H](O)C(=O)NCCC(=O)O`, the compound was classed as inactive.
The entry for `COc1ccc(-c2nc(C#N)c(NCC3CCCO3)o2)cc1OC` (stereo not drawn) is “inactive”; for `CCNc1nc(OC)nc(Oc2ccc(=O)n(-c3ccccc3)n2)n1` it is “inactive”.
The entry for `CCCCN(CCCC)C(=O)c1cn(CC)c2cc(N3CCN(C)CC3)c(F)cc2c1=O` is “inactive”.
The entry for `CC(C)(C)CC(=O)Nc1ccc(Nc2ccccc2)cc1` is “inactive”; for `CC(=O)Nc1cccc(-c2csc(Nc3cc(C)ccn3)n2)c1` it is “inactive”; for `Nc1ccc(S(=O)(=O)N2CCCc3ccccc32)cc1` it is “inactive”.
`NC(=O)c1c(NC(=O)C(=O)N2CCOCC2)sc2c1CCC2`: the result was inactive.
The entry for `NC(=O)NC(=O)CSc1nc2sc(-c3ccccc3)cc2c(=O)n1-c1ccccc1` is “inactive”.
As to `CCn1c(CCn2c3ccccc3c3ccccc32)n[nH]c1=S`, the result was inactive.
As for `CCc1ccc(NC(=O)Nc2cc(C(=O)NCC3CCCO3)ccc2N2CC3CC(C2)c2cccc(=O)n2C3)cc1` (stereo not drawn), the compound was classed as inactive.
The entry for `CCCN=C1N(CC)C[C@@H]2[C@@H]3C(=O)N(C)C(=O)[C@@H]3[C@](Cc3ccccc3)(C(=O)OC)N12` is “inactive”; for `CC(NC(=O)Nc1nccs1)(C(F)(F)F)C(F)(F)F` it is “inactive”; for `COc1ccc(C2C(C#N)=C(N)Oc3c2sc2nc(C)cc(C)c32)cc1` (stereo not drawn) it is “inactive”.
The entry for `COc1cc2c(cc1NC(=O)COC(=O)[C@@H](NC(=O)c1ccccc1)C(C)C)oc1ccccc12` is “inactive”; for `Cc1cccc2c1cnn2C(=O)CCC(=O)N1CC(C)CC(C)C1` (stereo not drawn) it is “inactive”.
With `CC(SCC(=O)Nc1ccc(F)cc1)c1nc2ccccc2c(=O)[nH]1` (stereo not drawn), the compound was called inactive.
The entry for `O=C(c1ccco1)N1CCN(C(=O)c2ccc(CS(=O)c3ccc(F)cc3)o2)CC1` (stereo not drawn) is “inactive”; for `Cc1nn2c(COc3ccc(NC(=O)c4ccccc4Cl)cc3)nnc2c2ccccc12` it is “inactive”.
The entry for `O=C(O)c1ccc(N/N=C/c2ccc(-c3ccccc3)cc2)cc1` is “inactive”; for `COc1cccc(CN(C(=O)Cc2c[nH]c3ccccc23)C(C(=O)NC2CCCCC2)c2ccc(C)o2)c1` (stereo not drawn) it is “inactive”.
The entry for `CCc1cccc(CC)c1NC(=S)NCC(c1cccnc1)N(C)C` (stereo not drawn) is “inactive”; for `COc1ccc(-c2ccc(-c3noc(-c4ccccc4OC)n3)c(OC)n2)cc1` it is “inactive”; for `N#Cc1cccc(C(=O)OCC(=O)NCc2ccco2)c1` it is “inactive”.
Turning to `CCOc1ccc(NC(=O)c2ccc(NC(=O)c3cn4c5c(c(N6CCN(C)CC6)c(F)cc5c3=O)OCC4C)cc2)cc1` (stereo not drawn), the outcome was inactive.
The entry for `O=C(c1ccco1)N1CCCC(c2nc3c(nnn3Cc3ccc(F)cc3)c(=O)[nH]2)C1` (stereo not drawn) is “inactive”; for `CCOC(=O)N1CCC(N(CCN(C)C)C(=S)Nc2ccc(Oc3ccccc3)cc2)CC1` it is “inactive”.
Consider `Cc1noc(NS(=O)(=O)c2ccc(NC(=O)c3ccoc3C)cc2)c1C`, for which the compound was classed as inactive.
The entry for `C=CCOc1ccccc1CN1CCC(n2nccc2NC(=O)C2CC2)CC1` is “inactive”.
Take `O=C(CSc1nccn1Cc1ccccc1)NC1CCCC1`: the compound was classed as inactive.
With `O=C(NNC(=S)Nc1cccc(Cl)c1)c1ccccc1OC(F)F`, the result was inactive.
Turning to `COc1ccc(C2CC(=O)Nc3n[nH]c(-c4ccccc4)c32)cc1OC` (stereo not drawn), the outcome was inactive.
In the case of `CCc1ccc(N2CC(C(=O)N3CCN(c4ccccn4)CC3)CC2=O)cc1` (stereo not drawn), the outcome was inactive.
For `COc1ccc(-c2nnc(Nc3ccc(CC(N)=O)cc3)c3ccccc23)cc1`, the compound was classed as inactive.
The entry for `Cc1cc(C)n(CCCNC(=O)COc2ccc([N+](=O)[O-])cc2)n1` is “inactive”.
As for `CCC(=O)NC(c1ccccc1Cl)c1c(O)ccc2ccccc12` (stereo not drawn), the outcome was inactive.
Regarding `COc1ccccc1NS(=O)(=O)c1cc(NC(C)=O)ccc1N1CCCCC1`, the result was inactive.
`CCn1c2ccc(C)cc2c2nnc(SCCN3CCOCC3)nc21`: the outcome was inactive.
The entry for `COC(=O)c1ccc(NC(=O)N2CCC(O)(c3cccnc3)CC2)cc1` is “inactive”; for `Cc1ccc(/C=C2/C(=N)N3N=C(CC(=O)N4CCCC4)SC3=NC2=O)o1` it is “inactive”; for `COC(=O)c1c(NC(=O)CCN2CCOCC2)sc2c1CCCC2` it is “inactive”.
With `COc1ccc(CCN=C(N)NS(=O)(=O)c2cccs2)cc1`, the compound was classed as inactive.
The entry for `COc1cc(SC)ccc1C(=O)OCC(=O)NC(=O)NC(C)C` is “inactive”; for `COc1cccc(NC(=O)Nc2cnccn2)c1` it is “inactive”; for `O=C(N/C(=C/c1cccc([N+](=O)[O-])c1)C(=O)N1CCOCC1)c1ccc(Br)cc1` it is “inactive”.
The entry for `Cn1cccc1CNCC(O)c1ccccc1` (stereo not drawn) is “inactive”.
The entry for `CC(Sc1nnc(-c2ccccc2F)n1C1CC1)C(=O)NCc1ccco1` (stereo not drawn) is “inactive”; for `CC1CCN(c2ccc(C(=O)NCc3ccco3)cc2[N+](=O)[O-])CC1` it is “inactive”.
On to `N#Cc1cccc(Nc2c3c(nc4ccccc24)CCCC3)c1`, for which the compound was classed as inactive.
The entry for `O=S(=O)(c1cc(Cl)cc(Cl)c1O)N1CCC2(CC1)OCCO2` is “inactive”.
For the compound `CS(=O)(=O)c1ccc(Cl)c(NC(=O)COC(=O)CCc2c[nH]c3ccccc23)c1`, the outcome was inactive.
The entry for `CCS(=O)(=O)c1ccc(NC(=O)c2ccccc2Cl)c(O)c1` is “inactive”.
The entry for `Nc1ccn(CC(=O)N2CCN(c3ccccn3)CC2)c(=O)n1` is “inactive”; for `NC(=O)c1ncn([C@@H]2O[C@H](CNCc3cccn3-c3ccncc3)[C@@H](O)[C@H]2O)n1` it is “inactive”; for `O=C(NCc1ccc2c(c1)OCO2)c1c(O)c2cccc3c2n(c1=O)CCC3` it is “inactive”.
Take `Cc1nc(NC(=O)c2ccco2)sc1-c1csc(Nc2ccc(Cl)cc2)n1`: the compound was classed as inactive.
The entry for `Cc1ccc(SCc2noc(C(=O)NC(C)C)c2C(=O)O)cc1C` is “inactive”; for `CCCCNC(=O)NNC(=O)c1ccc(F)cc1` it is “inactive”.
The entry for `O=C(O)C1C(=O)NCC1c1ccccc1` (stereo not drawn) is “inactive”; for `Cc1ccc(C(=O)N/C(=C\c2cn(S(=O)(=O)N(C)C)c3ccccc23)C(=O)NCCCN2CCOCC2)cc1` it is “inactive”.
The entry for `COc1ccc(Nc2nc(NCCO)nc(OC)n2)cc1` is “inactive”.
Turning to `CCOC(=O)CC(NC(=O)c1cccc2c1C(=O)N(Cc1cccnc1)C2)c1ccc(OCC)c(OC)c1` (stereo not drawn), the compound was classed as inactive.
As to `OC1(c2ccccc2Cl)NN=C2CCCCCN21` (stereo not drawn), the outcome was inactive.
The entry for `Cc1nc2ccccn2c1/C(O)=C1\C(=O)C(=O)N(CCN(C)C)C1c1ccco1` (stereo not drawn) is “inactive”; for `COc1ccccc1N1C(=NC(=O)CCc2ccccc2)SC2CS(=O)(=O)CC21` (stereo not drawn) it is “inactive”.
The entry for `COc1ccc(Cc2nnc(NS(=O)(=O)c3ccc(Cl)cc3)s2)cc1OC` is “inactive”; for `CCNc1c(NS(=O)(=O)c2ccc(OC)cc2)c(=O)oc2ccccc12` it is “inactive”.
Take `Oc1ccc(/C=N/Nc2ccccc2)cc1`: the compound was classed as inactive.
The entry for `CC(C)c1nnc(NC(=O)CCS(=O)(=O)Cc2ccccc2)s1` is “inactive”; for `CC(=O)NS(=O)(=O)c1ccc(NC(=O)c2cc(-c3cccs3)nc3ccccc23)cc1` it is “inactive”; for `O=C(Cn1ccc(C(F)(F)F)n1)Nc1ccc(S(=O)(=O)NCc2ccco2)cc1` it is “inactive”.
The entry for `CCC(C)n1nccc1NC(=O)C(C)Cl` (stereo not drawn) is “inactive”; for `O=C(Nc1cccc(-c2nc3cccnc3s2)c1)C1c2ccccc2Oc2ccccc21` it is “inactive”.
Take `Nc1cc(OC(=O)c2ccc(F)cc2)nn1S(=O)(=O)c1ccc(F)cc1`: the result was inactive.
The entry for `CC(C)(C)n1nnnc1C(c1cc2cc3c(cc2[nH]c1=O)OCCO3)N1CCSCC1` (stereo not drawn) is “inactive”.
The entry for `Cc1cc(C(C#N)c2ccccc2F)n2ncnc2n1` (stereo not drawn) is “inactive”; for `C=CCc1c(C)nc(C)nc1N/N=C/c1ccc(N(C)C)cc1` it is “inactive”; for `COc1ccc(S(=O)(=O)N(C)c2ccc(C(=O)N3CCOCC3)cc2)cc1` it is “inactive”.
In the case of `CCCCOc1ccc(C2CC(=O)N(C)C2=O)cc1` (stereo not drawn), the compound was classed as inactive.
The entry for `CC[C@H]1OC(=O)[C@H](C)[C@@H](O[C@H]2C[C@@](C)(OC)[C@@H](O)[C@H](C)O2)[C@H](C)[C@@H](O[C@@H]2O[C@H](C)C[C@H](N(C)C)[C@H]2O)[C@](C)(OC)C[C@@H](C)C(=O)[C@H](C)[C@@H](O)[C@]1(C)O` is “inactive”.
On to `NC(=O)c1ccccc1NC(=O)COc1ccc2c(c1)OCO2`, for which the outcome was inactive.
The entry for `CCCN(Cc1ccccc1)C(=S)Nc1ccc(SC(F)F)cc1` is “inactive”; for `c1ccc2c(OCCCN3CCCCCC3)cccc2c1` it is “inactive”; for `C[C@H](NC(=O)c1nc[nH]c1C(=O)NCc1ccc(CNC(=O)OC(C)(C)C)cc1)c1ccccc1` it is “inactive”.
The entry for `CC(C)(C)OC(=O)N[C@@H](Cc1ccccc1)[C@H](O)c1ccco1` is “inactive”; for `Cc1ccccc1-c1nc(CN2CCC(C(=O)O)CC2)c(C)o1` it is “inactive”.
The entry for `CC(O/N=C/c1ccc(OC(F)F)cc1)C(=O)Nc1cccc(S(=O)(=O)N2CCOCC2)c1` (stereo not drawn) is “inactive”; for `Fc1ccc(-n2c(-c3ccc4ccccc4n3)n[nH]c2=S)cc1Cl` it is “inactive”.
Take `Nc1nc(CN2CCCCC2)cs1`: the outcome was inactive.
The entry for `CCCn1c2c(c(=N)c3c1CCC3)CCCC2` is “inactive”; for `COc1ccc(C2OC(=O)CC2C(=O)NCc2ccc(F)cc2)cc1OC` (stereo not drawn) it is “inactive”.
As to `Cc1ccc2oc3c(c(=O)c2c1)C(c1cccs1)N(CCCN(C)C)C3=O` (stereo not drawn), the outcome was inactive.
The entry for `CC(=O)N1CCN(c2cc3c(cc2F)c(=O)c(C(=O)O)cn3C2CC2)CC1` is “inactive”; for `CC(C)C[C@@H](CN1CCC[C@@H]1CN1C(=O)C(=O)NC[C@@H]1Cc1ccccc1)N1C[C@H](Cc2ccc(O)cc2)N(CC2CCCCC2)C(=O)C1=O` it is “inactive”.
The entry for `CCCC(=O)c1c[nH]c(C(=O)N2CCOCC2)c1` is “inactive”.
The entry for `CCC(=NCCc1ccc(OC)c(OC)c1)C1=C(O)CC(C)(C)CC1=O` is “inactive”; for `N#Cc1nc(-c2ccccc2Cl)oc1N1CCN(C(=O)c2ccco2)CC1` it is “inactive”.
`C1=C(CCNc2ncnc3c2cnn3-c2ccccc2)CCCC1`: the call was inactive.
The entry for `O=C(NNc1ncnc2c1cnn2-c1ccccc1)c1cccs1` is “inactive”; for `COc1cccc(C(=O)N(CN2CCCC2=O)c2cccc(Cl)c2)c1OC` it is “inactive”; for `O=C(Nc1ccc(Cl)c(C(F)(F)F)c1)NC1CC2CCCC(C1)N2C1CC1` (stereo not drawn) it is “inactive”.
The entry for `CCOc1ncccc1C(=O)N(CC)CC(=O)Nc1ccc(NC(C)=O)cc1` is “inactive”.
Consider `CCCCN(C)CCn1c(=S)[nH]c2ncccc2c1=O`, for which the compound was called inactive.

Values taken from PubChem BioAssay AID504941 (Broad Institute, 2011).
